Test results: PubChem BioAssay (EPA / NIEHS)
“And” between values parts separate entries of the source, which are not always exact repeats. Equal entries are not always repeated. The source made the active and inactive calls. Rule for the calls: active = hit-call score of the fitted dose curve at least 0.9, where 1 is the maximum; inactive = score below 0.9.

Key:
Details in all cases: primary human HUVEC with PBMC; actives raise or lower the signal
[1] = read-out: Monocyte Chemoattractant Protein-1 (MCP1), CCL2 (gene 6347); test: BSK_LPS_MCP1: BioMAP Diversity Plus: LPS Assay for Monocyte Chemoattractant Protein-1 (MCP1) Biomarker Activity (AID 2283081);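 for AC50: secreted MCP-1 protein quantified by ELISA in culture supernatant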
Outline: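 Values derive from bidirectional fitting against DMSO of ELISA-measured MCP-1 in a human primary endothelial and mononuclear cell co-culture, 24 h after chemical addition under LPS activation.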

[2] = BSK_LPS_PGE2: BioMAP Diversity Plus: LPS Assay for Prostaglandin E2 (PGE2) Biomarker Activity (AID 2283082);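 for AC50: secreted prostaglandin E2 measured by ELISA in LPS-stimulated co-culture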
Outline: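 Endpoint derived from bidirectional curve fitting versus DMSO of ELISA-measured PGE2 in LPS-stimulated human primary vascular co-culture (HUVEC with PBMC) harvested at 24 h.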

[3] = read-out: Macrophage colony-stimulating factor (MCSF), CSF1 (gene 1435); test: BSK_LPS_MCSF: BioMAP Diversity Plus: LPS Assay for Macrophage colony-stimulating factor (MCSF) Biomarker Activity (AID 2283083)
Outline: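 Bidirectional fit versus DMSO of ELISA-measured M-CSF in co-cultured human umbilical vein endothelial cells and PBMC, sampled 24 h after dosing.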

[4] = read-out: Tissue Factor, F3 (gene 2152); test: BSK_LPS_TissueFactor: BioMAP Diversity Plus: LPS Assay for Tissue Factor Biomarker Activity (AID 2283084)
Outline: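 Read-out: CD142 ELISA, 24 h. System: LPS-driven human endothelial/PBMC co-culture. Analysis: up- or down-signal fitted against DMSO.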

[5] = read-out: Tumor necrosis factor (Homo sapiens) (UniProt P01375); test: BSK_LPS_TNFa: BioMAP Diversity Plus: LPS Assay for Tumour Necrosis Factor alpha (TNFa) Biomarker Activity (AID 2283085)
Outline: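 Primary human vascular co-culture of HUVEC and PBMC; TNFa ELISA 24 h after treatment, analysed as increase or decrease relative to DMSO control.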

[6] = read-out: Vascular cell adhesion molecule 1 (VCAM1), VCAM1 (gene 7412); test: BSK_LPS_VCAM1: BioMAP Diversity Plus: LPS Assay for Vascular cell adhesion molecule 1 (VCAM1) Biomarker Activity (AID 2283086)
Outline: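 Primary human vascular co-culture (umbilical vein endothelium plus PBMC) stimulated with LPS received chemical; 24 h later VCAM-1 was read by ELISA. Overt cytotoxicity was assessed by sulforhodamine B staining of parallel cultures at the same time point.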

CD38, CD38 (gene 952) = test: BSK_SAg_CD38: BioMAP Diversity Plus: SAg Assay for CD38 Biomarker Activity (AID 2283087)
Outline: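 Fluorescence ELISA of cell-surface CD38 served as the read-out, with either increase or decrease fitted against DMSO controls. Cells were a human umbilical vein endothelium plus PBMC co-culture under SEB/TSST-1 stimulation, measured 24 h after dosing.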

CD40, CD40 (gene 958) = test: BSK_SAg_CD40: BioMAP Diversity Plus: SAg Assay for CD40 Biomarker Activity (AID 2283088)
Outline: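 Endpoint derived by fitting increases or decreases versus DMSO controls. CD40 is detected by fluorescence ELISA in a human vascular co-culture of endothelium and PBMC at 24 h.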

CD69, CD69 (gene 969) = test: BSK_SAg_CD69: BioMAP Diversity Plus: SAg Assay for CD69 Biomarker Activity (AID 2283089);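 for AC50: cell surface CD69 protein quantified by ELISA with fluorescence detection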
Outline: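 ELISA, fluorescence read-out: CD69 on human umbilical vein endothelial cell + PBMC co-culture, 24 h post-dosing. Gain or loss of signal fitted bidirectionally against DMSO baseline.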

[7] = read-out: Monocyte Chemoattractant Protein-1 (MCP1), CCL2 (gene 6347); test: BSK_SAg_MCP1: BioMAP Diversity Plus: SAg Assay for Monocyte Chemoattractant Protein-1 (MCP1) Biomarker Activity (AID 2283090)
Outline: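 MCP-1 levels in the endothelial–PBMC SAg co-culture were quantified by ELISA at 24 h post-dosing; both increases and decreases versus DMSO scored. Cytotoxicity monitored by SRB total protein in parallel cultures.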

Measured: AC50

Chain of Tumor necrosis factor (Homo sapiens) (P01375 whole entry, looked up): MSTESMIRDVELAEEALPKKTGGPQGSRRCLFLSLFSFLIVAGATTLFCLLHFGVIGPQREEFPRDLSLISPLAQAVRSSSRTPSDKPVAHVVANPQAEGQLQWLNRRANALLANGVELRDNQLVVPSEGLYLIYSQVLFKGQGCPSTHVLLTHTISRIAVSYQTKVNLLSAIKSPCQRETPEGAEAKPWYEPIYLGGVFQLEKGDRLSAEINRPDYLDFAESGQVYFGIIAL

CCCCC=O
inactive: all assays above

C=CC(=C)CC/C=C(\C)CCC=C(C)C
active: [7] 0.042 µM
inactive: all other assays above

COc1cc(OC)nc(NC(=O)NS(=O)(=O)Nc2ccccc2C(=O)N(C)C)n1
not listed: [7]
inactive: all other assays above

CC[N+](CC)(CC)Cc1ccccc1
not listed: [7]
inactive: all other assays above

Oc1ccc(Cc2ccccc2O)cc1
active: [2] 1.77 µM and 3.97 µM
not listed: [7]
inactive: all other assays above

Cc1ccc(C(=O)c2ccccc2)cc1
active: [2] 1.05 µM
inactive: all other assays above

CS(=O)(=O)c1ccc([C@@H](CC2CCCC2)C(=O)Nc2cnccn2)cc1Cl
inactive: all assays above

O=C(NO)c1ccccc1
not listed: [7]
inactive: all other assays above

CC(=O)Nc1ccc(O)cc1
not listed: [7]
inactive: all other assays above

CC(C)(C)c1ccc(O)c(O)c1
inactive: [2]
active: [1] 29.1 µM | [3] 29.2 µM | [4] 20 µM | [5] 32.8 µM | [6] 24 µM | CD38, CD38 (gene 952) 28.5 µM | CD40, CD40 (gene 958) 27.3 µM | CD69, CD69 (gene 969) 20 µM

C=CC(C)(CCC=C(C)C)OC(C)=O (stereo unspecified)
not listed: [7]
inactive: all other assays above

CCCCC(CC)C(=O)O (stereo unspecified)
not listed: [7]
inactive: all other assays above

CC1=NN(c2ccccc2)C(=O)C1
not listed: [7]
inactive: all other assays above

C=COC(=O)C(C)(C)CCCCCC
inactive: [2] | CD38, CD38 (gene 952)
active: [1] 31 µM | [3] 32.4 µM | [4] 32.5 µM | [5] 0.371 µM | [6] 31.1 µM | CD40, CD40 (gene 958) 4.12 µM | CD69, CD69 (gene 969) 20 µM | [7] 31.1 µM
